BRCA1 expr up – qHTS Assay to Identify Small Molecule Activators of BRCA1 Expression; MCF7-BRCA1-FFLuc reporter, luminescence, 48 h; response scale: scaled: vehicle 0%, 10 µM genistein 100%; Potency, µM (highest dose often 46.1 µM), for inactives: at the top dose activation, hits mostly activators; 380,000 compounds, 1.1% hits; also: nearly all actives have a fitted effect of over 80% in size
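Reporter cells (MCF7, BRCA1 promoter-firefly luciferase) received library compounds across a concentration series for 48 h. End-point luminescence was measured and concentration-effect curves derived after normalization.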
GLP1R cytotox – qHTS of GLP-1 Receptor Inverse Agonists: Cytotox Screen. HEK293 cAMP-luciferase reporter cells, luminescence, 24 h. Potency, µM (series often up to 38.3 µM), without a hit: at the highest dose activity change, negative = inhibition, actives largely listed as inhibitors. 410,000 compounds, 0.13% hits;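 also: loss of luciferase light is scored as toxicity; % is scaled to controls: 0 for no effect and ±100 for the full control effect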
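Step one: seed cells (200 cells/uL, DMEM with 10% Nu serum, 1% pen-strep). Step two: 12-hour incubation at 37 deg C. Step three: pin 23 nL compound, incubate 24 hr. Step four: add luciferase reagent, read luminescence 12 min later.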
GLP-1R agonist – qHTS of GLP-1 Receptor Agonists. Glucagon-like peptide 1 receptor (Homo sapiens), P43220. AID 624172, 2012. 380,000 compounds, 0.007% hits. Potency, µM (highest dose often 45.6 µM), without a hit: at the top dose activation, hits mostly activators. HEK293 GLP-1R CRE-luciferase, luminescence, 4-6 h; cells express a hypersensitive GLP-1R form; also: % of control where 0% means no effect
Target sequence (P43220 whole entry, looked up): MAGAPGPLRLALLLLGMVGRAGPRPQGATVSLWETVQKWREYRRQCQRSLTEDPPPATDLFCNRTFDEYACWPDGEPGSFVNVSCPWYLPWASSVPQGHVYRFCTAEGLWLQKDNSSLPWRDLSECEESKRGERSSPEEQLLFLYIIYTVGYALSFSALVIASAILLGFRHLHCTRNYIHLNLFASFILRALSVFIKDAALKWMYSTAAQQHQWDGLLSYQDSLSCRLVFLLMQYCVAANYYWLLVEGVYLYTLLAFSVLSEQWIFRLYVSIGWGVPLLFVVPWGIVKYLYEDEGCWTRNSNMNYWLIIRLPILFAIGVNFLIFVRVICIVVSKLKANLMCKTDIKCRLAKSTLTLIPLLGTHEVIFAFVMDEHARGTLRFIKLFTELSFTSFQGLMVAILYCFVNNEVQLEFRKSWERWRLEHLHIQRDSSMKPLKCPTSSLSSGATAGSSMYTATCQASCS
GLP-1R inv ag – qHTS of GLP-1 Receptor Inverse Agonists (Inhibition Mode) | Potency, µM (highest dose often 38.3 µM), for inactives: at the top dose activity change, negative = inhibition, most hits filed as inhibitors | HEK293 GLP-1R CRE-luciferase, luminescence, 24 h; GLP-1R form is constitutively active | Glucagon-like peptide 1 receptor (Homo sapiens), P43220 | 410,000 compounds, 1.6% hits; also: % is scaled to controls: 0 for no effect and ±100 for the full control effect; nearly all actives have a fitted effect of over 55% in size
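GLP-1R inverse agonism mode: basal reporter luminescence in engineered HEK293 cells measured after one day of compound exposure at 37 deg C, with a 12 min room-temperature detection step.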
The depositor's hits bear a star; u = inconclusive; x = no result given. The list is not random: actives were taken first. Their share in the collection is about 2.6%. Calls follow the shape of the dose curve; as a rule, active = well fitted curve in the direction sought with a large enough effect; inconclusive = small, poorly fitted or top-dose-only effect, or another doubt; inactive = no such curve, though single readings can be large; an effect the other way counts as inactive or inconclusive. Potency is read from the fitted curve at half-maximal effect.

SMILES | BRCA1 expr up | GLP1R cytotox | GLP-1R agonist | GLP-1R inv ag
Cn1nc(C(=O)OCC(=O)NCc2ccc(Cl)cc2Cl)c2ccccc2c1=O | -9.7% | 5.4% | 0.0% | -14.3%
Cc1ccc(C(=O)NC2(C(F)(F)F)NC(=O)N(c3ccc(Cl)cc3)C2=O)cc1 (centres undefined) | -14.7% | -10.0% | -3.9% | 5.62µM*
Cc1ccc(-c2csc3ncnc(Sc4nnnn4-c4ccccc4)c23)cc1 | -51.0% | x | x | x
CCCN1CCCc2cc(CN(CCCN3CCOCC3)C(=O)Nc3ccc(Cl)c(Cl)c3)ccc21 | x | -19.5% | x | u
Cc1cc(C)nc(NC(=O)/C=C/c2ccccc2Cl)n1 | 43.2% | 0.2% | 12.8% | 72.2%
O=C(Cc1ccc(Br)cc1)N1CCc2ccccc2C1 | 10µM* | -4.7% | 17.8% | u
Cc1cc(C)c2nc(N(CCCN(C)C)C(=O)c3ccc(S(=O)(=O)N4CC(C)OC(C)C4)cc3)sc2c1 (centres undefined) | -32.1% | 11.3% | -8.0% | 10µM*
O=C(Nc1ccccc1)N1CC=C(c2ccc(F)cc2)CC1 | 3.98µM* | -9.2% | 0.9% | -24.2%
Cc1cccc(C)c1Nc1sc(C(=O)c2ccccc2)c(N)c1C(=O)Nc1ccc(F)cc1 | x | -22.0% | x | 11.2µM*
Cc1ccc(/C=C/C(O)=C2/C(=O)N(C)C3(C)CC2c2ccccc2O3)cc1 (centres undefined) | -95.3% | 1.1% | -6.5% | 2.24µM*
O=C(COc1ncnc2cc(Cl)ccc12)c1ccc2c(c1)OCCO2 | 1.78µM* | -11.8% | 0.3% | -7.0%
Oc1[nH]c2ccccc2c1N=NC(=S)NCC1CCCO1 (centres undefined) | -10.4% | u | 11.5% | 1.8%
CSc1ccc(CN2CCN(C(=O)CC(C)C)CC2)cc1 | -1.6% | 4.5% | -3.8% | -8.5%
CN(C)S(=O)(=O)c1cccc(NC(=O)CN2C(=O)C3C4C=CC(C4)C3C2=O)c1 (centres undefined) | 0.5% | -14.9% | 0.0% | 4.4%
Cc1nc(SCc2cccc(C(=O)O)c2)nc2c1CCCC2 | -67.0% | -0.1% | -1.2% | 8.91µM*
CCCCCCCCCCOc1cc2c(=O)c(C(=O)OCC)c[nH]c2cc1OCC | x | x | 2.4% | x
CCN1C(=O)[C@H]2[C@@H](c3ccc(C(F)(F)F)cc3)N[C@]3(CCCN(Cc4ccc(Cl)cc4)C3=O)[C@H]2C1=O | -16.8% | 4.6% | -5.1% | 10µM*
CC(=O)c1ccc(C(=O)N(CCCN(C)C)c2nc3c(C)c(C)ccc3s2)cc1 | -14.0% | -8.5% | -2.7% | u
CCCCS(=O)(=O)N[C@@H](Cc1ccc(OCCCCC2CCNCC2)cc1)C(=O)O | x | x | 3.7% | x
O=C(NN=Cc1ccccc1O)c1cccc([N+](=O)[O-])c1 | -112.0% | u | 11.2% | u
CCN(CC)/[N+]([O-])=N/OCOC(=O)C(C)c1ccc2cc(OC(C)=O)ccc2c1 (centres undefined) | -4.1% | x | x | x
CC(=O)Nc1ccc(S(=O)(=O)NC(C)C(=O)NCC(c2ccco2)N2CCCCC2)cc1 (centres undefined) | -1.3% | 0.8% | 5.8% | 6.7%
COc1ccc(NC(=O)CSc2nnc(-c3ccccc3Cl)n2Cc2ccco2)c(OC)c1 | -27.8% | -26.5% | -2.7% | 7.08µM*
COc1ccccc1/C=C/C(=O)NCCc1ccccn1 | 3.16µM* | 4.7% | 13.8% | 3.7%
O=[N+]([O-])c1ccccc1/C=C/C=N/N1CCCCC1 | 2.82µM* | 5.4% | 12.8% | -14.7%
SMILES | BRCA1 expr up | GLP1R cytotox | GLP-1R agonist | GLP-1R inv ag
COc1cc(OC)c(OC)cc1CN(C)C(c1ccccc1)c1nnnn1-c1ccccc1C (centres undefined) | -49.7% | -5.9% | 9.2% | 11.2µM*
Cc1cc(C)cc(Nc2cc(C)nc3nc(-c4ccco4)nn23)c1 | x | -19.8% | x | u
COc1cccc(NC(=S)N2CCN(C(c3ccccc3)c3ccccc3)CC2)c1 | -2.7% | 1.7% | -21.4% | 10µM*
CC1CCN(CC(=O)Nc2ccccc2-c2ccccc2)CC1 | -23.5% | 4.2% | 5.8% | 0.0%
Cc1ccc(OCc2nc(-c3ccccn3)n[nH]2)cc1 | 81.0% | 2.51µM* | -2.1% | u
C=CCSc1nnc(-c2ccc(Cl)cc2Cl)o1 | u | -10.0% | 4.5% | -5.0%
COc1ccc(-c2cc(-c3cc(C)ccc3O)[nH]n2)cc1 | -53.5% | u | 14.5% | 10µM*
Cc1ccc(C)c(NC(=O)c2nc(S(C)(=O)=O)ncc2N(Cc2ccc(C(C)(C)C)cc2)Cc2ccco2)c1 | x | 3.4% | x | u
CN(C(=O)c1nc(-c2ccccc2)n(-c2ccccc2)n1)C1CCS(=O)(=O)C1 (centres undefined) | 0.0% | -5.8% | 3.7% | 30.5%
CN(C)c1ccc(C(CNS(=O)(=O)c2ccc(Br)cc2)N2CCCC2)cc1 (centres undefined) | x | 4.7% | x | -3.8%
CN(C)c1ccc(/C=C/c2ccc3c4ccccc4ccc3[n+]2-c2ccccc2)cc1 | -82.5% | 7.94µM* | 0.3% | u
CC(/C=C/c1ccc2c(c1)OCO2)=N\NC(=O)c1cccc([N+](=O)[O-])c1 | -44.2% | 0.5% | 9.3% | 0.0%
NNC(=O)c1ccc(COc2ccccc2)cc1 | -21.6% | 2.8% | 0.2% | 0.8%
O=C(NCc1ccco1)c1sc2cc(F)ccc2c1Cl | 12.6µM* | -7.4% | 21.4% | 4.3%
CNc1c(NC(=O)c2ccc(OC)c(OC)c2)c(=O)oc2ccccc12 | x | -21.0% | x | -3.1%
CC(C)(C)CC(=O)Nc1nnc(C(F)(F)F)s1 | 23.9% | 5.5% | -4.0% | u
CC1Cc2ccccc2N1C(=O)CSc1nnc(-c2cccc(Cl)c2)o1 (centres undefined) | x | 4.3% | x | 8.2%
Cc1ccc(NC(=O)CSc2ncccn2)c([N+](=O)[O-])c1 | 11.2µM* | -5.0% | 24.5% | 16.3%
CN(C)C(=O)COc1ccc2cc(-c3ccccc3)c(=O)oc2c1 | 11.2µM* | 3.4% | -5.2% | 0.0%
Cc1ccc(CN2CCN(C(=O)c3cccc4ccccc34)CC2)cc1 | -31.7% | -1.6% | 12.2% | 3.98µM*
N#CN=c1snc(-c2ccccc2Cl)n1-c1ccccc1Cl | -61.2% | x | x | x
CCCC(=O)NC(c1ccco1)c1cc(Cl)c2cccnc2c1O (centres undefined) | -69.3% | -9.8% | -12.3% | u
